High-throughput results (PubChem)
SKKanGAS inh: SKKanGAS growth inhibition | S. pyogenes SKKanGAS, kanamycin growth, BacTiter-Glo, 6 h | inhibition, % at 7.5 µM | 1.3% of 300,000 active | AID 1662;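 active = mean replicate score, as percent of positive control median, at least 50; inconclusive = mean below 50 but one replicate at or above 50; inactive = mean and every replicate below 50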;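 note: strain carries kanamycin resistance gene driven by streptokinase promoter and grows in 40 µg/ml kanamycin; loss of luminescence reflects streptokinase promoter inhibition or plain growth inhibition; 0% = median of DMSO wells and 100% = positive control at its reference dose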
Beta cell apopt: blocks beta cell apoptosis; INS-1E cytokine-induced death, ATP luminescence, 48 h; percent of positive-control rescue, neutral wells zero; protection from apoptosis, % (no concentration beside the values); AID 435005; 0.8% of 300,000 active;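 active = Every replicate reaches about 75%, or at least half do and their mean reaches it too, limit read from the data; inconclusive = At least half of replicates reach the limit but their mean does not; inactive = Under half of replicates reach the limit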;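 note: 0% = cytokine-treated negative control wells and 100% = positive control rescue; higher means more ATP so stronger rescue from cytokine killing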
GRIN3A LBD mod: modulators (binders) of human NR3A ligand-binding domain; NR3A LBD differential scanning fluorimetry, Tm shift; 0% = protein alone, 100% = glycine-bound protein; AID 1259313; 2.5% of 340,000 active; Tm shift relative to glycine control, % at 25 µM;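 active = melting temperature shift of at least 10% of the positive control shift, at one fixed dose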
CSC inhib: cancer stem cell inhibition; cancer stem cell-like cells viability, luminescence; inhibition, % at 7.5 µM; 1.1% of 300,000 active; in the data active = inhibition above about 75%; inconclusive = no clear call, values can overlap the other calls; tested in HMLE shEcad cells
Mdm2-MdmX inh: human Mdm2/MdmX binding inhibition; O15151+Q00987; SaOS-2 split-luciferase Mdm2/MdmX complementation, luminescence; inhibition, % at 8 µM; 3% of 330,000 active;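 active = inhibition of at least 50% at 8 µM in the primary screen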
Target sequence (O15151 whole entry, looked up): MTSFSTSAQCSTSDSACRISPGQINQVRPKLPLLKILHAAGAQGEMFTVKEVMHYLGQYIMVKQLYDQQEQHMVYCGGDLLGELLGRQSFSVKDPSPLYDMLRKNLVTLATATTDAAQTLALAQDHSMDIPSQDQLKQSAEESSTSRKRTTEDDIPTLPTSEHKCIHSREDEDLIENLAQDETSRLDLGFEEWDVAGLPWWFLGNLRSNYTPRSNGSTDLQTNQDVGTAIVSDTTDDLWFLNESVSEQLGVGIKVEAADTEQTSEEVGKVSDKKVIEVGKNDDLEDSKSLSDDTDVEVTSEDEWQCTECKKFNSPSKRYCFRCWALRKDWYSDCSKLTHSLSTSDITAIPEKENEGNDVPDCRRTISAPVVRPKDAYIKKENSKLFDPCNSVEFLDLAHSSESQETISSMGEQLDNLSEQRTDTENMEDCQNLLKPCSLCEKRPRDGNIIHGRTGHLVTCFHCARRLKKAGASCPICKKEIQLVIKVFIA
Target sequence (Q00987 whole entry, looked up): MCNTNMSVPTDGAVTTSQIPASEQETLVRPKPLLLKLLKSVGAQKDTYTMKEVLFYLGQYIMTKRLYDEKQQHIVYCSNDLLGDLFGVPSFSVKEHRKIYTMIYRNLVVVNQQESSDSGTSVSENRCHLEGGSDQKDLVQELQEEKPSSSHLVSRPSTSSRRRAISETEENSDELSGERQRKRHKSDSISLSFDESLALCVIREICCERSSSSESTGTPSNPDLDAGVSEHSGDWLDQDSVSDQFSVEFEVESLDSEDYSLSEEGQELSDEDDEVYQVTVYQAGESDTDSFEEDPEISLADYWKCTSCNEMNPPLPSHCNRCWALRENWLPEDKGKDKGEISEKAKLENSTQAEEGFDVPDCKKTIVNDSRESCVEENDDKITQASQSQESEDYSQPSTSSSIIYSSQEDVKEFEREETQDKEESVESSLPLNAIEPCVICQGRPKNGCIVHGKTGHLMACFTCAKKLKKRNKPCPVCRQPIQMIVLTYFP
MPTP block: blocks calcium-induced mitochondrial swelling; isolated mouse mitochondria, Ca2+ swelling absorbance, 30 min; inhibition, % at 10 µM; 1.4% of 360,000 active;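 active = inhibition of 50% or more, scaled per plate between neutral and stimulator controls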;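 note: 0% = DMSO wells given calcium and 100% = 1 mM EGTA wells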
* marks the source's active call; other numbers are inactive results; ? = inconclusive; nt = no result shown. An excerpt weighted towards active compounds, which were near 6.9% of everything screened.

SMILES	SKKanGAS inh	Beta cell apopt	GRIN3A LBD mod	CSC inhib	Mdm2-MdmX inh	MPTP block
CCOC(=O)Cn1c(=NC(=O)C2COc3ccccc3O2)sc2cc(S(N)(=O)=O)ccc21 (configuration not stated)	7	27	-9	-14	-27	1
O=C(Nc1ccccc1C(=O)O)c1cccc(NC(=O)c2ccc(Br)o2)c1	83*	-1	2	11	0	0
CN1CCN(C2=C(NS(=O)(=O)c3cccs3)C(=O)c3ccccc3C2=O)CC1	5	93*	0	8	13	2
CSc1nsc(SCC(=O)N2CCN(c3ccccc3)CC2)n1	-4	-5	11*	-4	19	2
CN(C)c1ccc(/C=N/N2C(=S)SC(C)(C)C2N(O)C(=O)Nc2ccc([N+](=O)[O-])cc2)cc1 (configuration not stated)	1	-7	11*	-1	-11	15
O=C(CNS(=O)(=O)c1cccc(Cl)c1)Nc1ccc(-c2nc3ccccc3s2)cc1	3	7	23*	12	-80	37
O=C(NCC(c1ccco1)N1CCOCC1)C1CCCCC1 (configuration not stated)	1	-2	1	0	18	-1
CC(C)N(C(=O)CSc1nc2ccccc2n1-c1ccccc1)C(C)C	-12	-5	-1	78*	17	-3
Cn1c(N)c(C(=O)CSc2nnc(Cc3cccs3)n2C2CC2)c(=O)n(C)c1=O	nt	-2	1	nt	12	0
CC(C)c1ccc(Nc2nnc(SCC(=O)Nc3ncc(S(=O)(=O)c4ccc([N+](=O)[O-])cc4)s3)s2)cc1	17	11	13*	1	44	1
COc1ccc(NC(=O)COC(=O)CCCOc2ccc(Cl)cc2Cl)cc1Cl	11	2	31*	18	-18	3
COc1ccc2c(Cl)c(C(=O)N/N=C/c3c(C)[nH]c4ccccc34)sc2c1	23	4	32*	53	-17	0
O=C(NC(=S)N1CCN(c2ccc(F)cc2)CC1)C12CC3CC(CC(C3)C1)C2	51*	0	4	7	4	3
COc1ccc(S(=O)(=O)C(C#N)c2nc3ccccc3nc2N2CCCC(C)C2)cc1 (configuration not stated)	28	2	3	41	3	24
COc1ccc(CCC(=O)OCC(=O)Nc2ccc(OC)c(OC)c2)cc1OC	-5	-2	0	-6	1	1
O=C1CC2(CCN(C(=O)COc3ccc(Cl)cc3)CC2)Oc2ccccc21	-14	nt	nt	23	13	0
CCOC(=O)c1c(CSc2ccccc2)n(C)c2ccc(O)c(CN3CCOCC3)c12	5	-1	14*	-2	19	1
COc1ccc(Cc2nnc(SC(C)C(=O)Nc3ccc(C(N)=O)cc3)o2)cc1 (configuration not stated)	0	nt	0	-8	-12	-1
CC(C)(c1ccccc1)c1ccc(OCCn2cnc3ccccc3c2=O)cc1	24	4	21*	6	12	1
CC(OC(=O)c1cccc(-n2cnnn2)c1)C(=O)Nc1ccc(N(C)C)cc1 (configuration not stated)	0	6	0	-8	-14	-1
O=C(N/N=C/c1cc2c(cc1Br)OCO2)c1cc2ccccc2o1	10	8	13*	-2	-11	0
CC(/C=C1\SC(=S)N(CCC(=O)Nc2cccc(C(=O)O)c2)C1=O)=C\c1ccccc1	112*	-3	2	nt	14	2
CCn1nc(C)c(CNC(=O)c2cc(COc3ccc(C)nc3)on2)c1C	-6	4	0	-6	33	2
COc1ccc(NC(=O)c2cc(-c3ccc(C)cc3O)n[nH]2)c(OC)c1	8	4	38*	13	15	0
Cc1cccc(-n2c(SCC(=O)Nc3ncc(Cl)cc3Cl)nc3ccccc32)c1	37	-1	-3	50	nt	5
SMILES	SKKanGAS inh	Beta cell apopt	GRIN3A LBD mod	CSC inhib	Mdm2-MdmX inh	MPTP block
Cc1onc(-c2ccccc2Cl)c1C(=O)NCc1cccnc1	-2	-4	1	6	-23	1
COC(=O)Cc1cc(=O)n2[nH]c(C)nc2n1	-3	-7	0	1	13	-1
O=[N+]([O-])c1cccc(-n2cc3ccc([N+](=O)[O-])cc3n2)c1	nt	-1	14*	1	6	0
Clc1ccccc1-c1nnc2sc(CCc3ccccc3)nn12	10	2	1	-3	15	-3
CN1CCc2c(sc(NC(=O)CS(=O)(=O)c3ccccc3)c2C(N)=O)C1	3	nt	18*	-17	3	0
CS(=O)(=O)c1ccc(NC(=O)c2cccc(-n3cnnn3)c2)cc1	nt	3	-7	-13	-6	0
CCCn1c(NC(=O)C2COc3ccccc3O2)nc2ccccc21 (configuration not stated)	97*	14	2	16	33	-1
CN1/C(=C\C(=O)Nc2ccc(Br)cc2)C(C)(C)c2ccccc21	71*	-17	19*	76*	6	28
CCOc1ccccc1-c1nnc(SCC(=O)NC2(C#N)CCCC2)o1	nt	2	1	-13	13	-1
NNC(=S)Nc1ccc(S(=O)(=O)N2CCOCC2)cc1	5	2	0	7	-11	0
COc1ccc(Nc2nc3ccccc3s2)cc1	2	-5	29*	2	-169	2
COc1ccc(Oc2nc(-c3cccnc3)nc3ccccc23)cc1	1	7	-7	10	15	4
Cc1ccc(O)c(-c2cc(C(=O)Nc3ccc(S(=O)(=O)Nc4nccc(C)n4)cc3)[nH]n2)c1	28	2	30*	8	7	5
CC(C)(C)OC(=O)C[C@@H]1C/C=C\C[C@H](CC(=O)N[C@H](CO)Cc2ccccc2)C(=O)N[C@@H](Cc2c[nH]c3ccccc23)COC1=O	nt	-10	-3	nt	10	0
COc1ccc(OC)c(NC(=O)c2ccc(OCC(=O)N3CCOCC3)c(OC)c2)c1	17	1	22*	2	16	-2
CC(C)c1ccc(NC(=O)[C@@H]2CCC(=O)N2C2OC(=O)c3ccccc32)cc1 (some centres not stated)	2	0	-4	-11	-12	-1
CCc1ccc(/C=C2/SC(=S)N(CC(=O)Nc3nc4ccccc4s3)C2=O)cc1	79*	0	-27	18	-40	0
COc1ccccc1NC(=O)Nc1ccc(-n2ccc(C(F)(F)F)n2)cc1	3	13	4	83*	-17	28
CCOc1cccc(C(=O)NC(=S)Nc2ccc(Cl)cc2C(=O)O)c1	15	-4	1	8	-14	-3
COc1cc(/C=C/C(=O)OCC(=O)c2c[nH]c3ccccc23)ccc1OC(F)F	11	-2	29*	5	35	1
CCCNC(=O)C1(C)CCN(Cc2cccc(OC(=O)c3ccccc3)c2)C1 (configuration not stated)	nt	nt	nt	nt	nt	1
CS(=O)(=O)Nc1ccc(C(=O)Nc2cccc([N+](=O)[O-])c2)cc1	-7	1	21*	-7	3	1
Cc1cc(C)n(-c2nc(NCC(C)O)c3c4c(sc3n2)COC(C)(C)C4)n1 (configuration not stated)	5	13	0	3	8	0
